In the library only some 1.7% were active in any assay of this set; here they are far more common.
LANA-H2A inh = blockers of LANA interaction with H2A/H2B – biochemical, FP readout, HTS, primary screen | Protein LANA1 (Human herpesvirus 8 type P (isolate GK18)), Q9QR71 | AID 2629, 2010 | cell-free LANA-H2A/H2B peptide, fluorescence polarization | inhibition, % (concentration not given with the values) | 320,000 compounds, 0.6% hits; in the data active = inhibition mostly above about 10%, no sharp cut-off; inactive = mostly below about 6.7%
Target sequence (Q9QR71 whole entry, looked up): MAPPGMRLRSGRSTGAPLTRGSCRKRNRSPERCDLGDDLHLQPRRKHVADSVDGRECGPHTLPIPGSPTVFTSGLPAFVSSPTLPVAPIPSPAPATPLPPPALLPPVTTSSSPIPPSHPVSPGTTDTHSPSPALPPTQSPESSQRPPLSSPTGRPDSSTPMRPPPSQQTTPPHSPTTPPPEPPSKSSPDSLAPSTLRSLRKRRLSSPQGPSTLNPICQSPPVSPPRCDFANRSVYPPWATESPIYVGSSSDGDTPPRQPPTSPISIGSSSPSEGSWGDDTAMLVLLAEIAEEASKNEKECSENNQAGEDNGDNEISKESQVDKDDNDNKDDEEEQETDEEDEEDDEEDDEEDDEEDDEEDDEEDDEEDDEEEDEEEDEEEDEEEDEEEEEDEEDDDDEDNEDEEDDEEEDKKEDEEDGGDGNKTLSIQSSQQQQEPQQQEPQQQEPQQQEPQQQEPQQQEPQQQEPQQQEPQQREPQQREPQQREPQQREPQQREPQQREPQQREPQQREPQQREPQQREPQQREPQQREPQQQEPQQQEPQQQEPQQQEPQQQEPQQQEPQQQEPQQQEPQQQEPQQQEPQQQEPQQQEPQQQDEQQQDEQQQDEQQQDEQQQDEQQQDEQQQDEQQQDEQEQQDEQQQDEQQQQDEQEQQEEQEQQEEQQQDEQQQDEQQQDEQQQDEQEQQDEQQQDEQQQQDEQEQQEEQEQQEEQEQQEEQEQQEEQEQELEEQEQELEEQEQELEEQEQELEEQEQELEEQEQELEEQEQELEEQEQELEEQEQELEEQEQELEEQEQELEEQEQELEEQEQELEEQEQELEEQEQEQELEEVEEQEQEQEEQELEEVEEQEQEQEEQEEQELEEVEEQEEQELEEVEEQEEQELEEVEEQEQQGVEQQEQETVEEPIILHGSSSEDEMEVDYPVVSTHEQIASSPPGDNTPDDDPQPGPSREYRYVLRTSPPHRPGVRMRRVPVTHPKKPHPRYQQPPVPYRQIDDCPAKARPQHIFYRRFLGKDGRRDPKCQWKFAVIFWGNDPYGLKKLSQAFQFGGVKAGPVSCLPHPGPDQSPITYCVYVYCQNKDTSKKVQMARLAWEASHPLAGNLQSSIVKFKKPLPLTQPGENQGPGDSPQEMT
CTSL1 counter = Fasciola hepatica cathepsin L1 inhibitors, primary screen, counter-screen for PFM18AAP inhibitor project, biochemical, QFRET, fluorogenic peptide substrate; inhibition, % at 5.96 µM; recombinant F. hepatica cathepsin L1, Z-Leu-Arg-MCA fluorescence; 300,000 compounds, 0.49% hits; AID 1906, 2009;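 active = inhibition above the mean of all tested compounds plus 3 SD, set per screening campaign, cut at about 17% in these data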
m5-HT2A agonist = mouse Htr2a agonists via beta-arrestin recruitment, primary screen, cell-based, luminescence. 5-hydroxytryptamine receptor 2A (Mus musculus), P35363. CHO-K1 mHTR2A beta-arrestin complementation; percent of 30 µM serotonin response. activation, % at 7.6 µM. 360,000 compounds, 0.66% hits. AID 624169, 2012;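 active = activation above a run cutoff, the mean activation of all tested compounds plus 3 SD, cut at about 14% in these data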
HDAC3 inh = HDAC3 deacetylase inhibitors, primary screen, biochemical, fluorescence, cell-free homogeneous | Histone deacetylase 3 (Homo sapiens), O15379 | recombinant HDAC3, fluorogenic peptide/trypsin coupled | inhibition, % at 8.3 µM | 320,000 compounds, 0.15% hits | AID 2718, 2010; in the data active = inhibition above about 26%, passing the limit was not always enough
Numbers stand for hits.

For CCN(Cc1ccccc1)C(=O)CCCOc1ccccc1 the results were LANA-H2A inh inactive, CTSL1 counter inactive, m5-HT2A agonist inactive and HDAC3 inh inactive.
C[C@@H]1CN([C@H](C)CO)C(=O)CCCn2nncc2CO[C@@H]1CN(C)S(C)(=O)=O was read as m5-HT2A agonist inactive.
`O=C(CSc1ccccc1)Nc1ccc(N2CCOCC2)cc1` gave LANA-H2A inh inactive, CTSL1 counter inactive, m5-HT2A agonist inactive and HDAC3 inh inactive.
`CC(=O)Nc1cccc(C(=O)OCC(=O)N2CCN(C(=O)COC(=O)c3cccc(NC(C)=O)c3)CC2)c1` gave m5-HT2A agonist inactive.
For CC(=O)Nc1ccc2nc(NC(=O)c3ccc([N+](=O)[O-])s3)sc2c1 the results were LANA-H2A inh 30, CTSL1 counter inactive and HDAC3 inh inactive.
Screening CC(Sc1nnc(C2CC2)n1C1CC1)C(=O)Nc1cccc(S(=O)(=O)N(C)C)c1 (configuration not stated) returned LANA-H2A inh active, m5-HT2A agonist inactive and HDAC3 inh inactive.
`O=C(c1ccccn1)N(CC1CCCO1)C1(C(=O)NC2CCCCC2)CCCCC1` (configuration not stated) gave LANA-H2A inh 25, CTSL1 counter inactive, m5-HT2A agonist inactive and HDAC3 inh inactive.
Screening C[C@H](OC(=O)c1[nH]cnc1C(=O)N1CCN(C(=O)OC(C)(C)C)CC1)c1ccccc1 returned LANA-H2A inh inactive, m5-HT2A agonist inactive and HDAC3 inh inactive.
For c1ccc(CNc2c3ccccc3nc3ccccc23)cc1 the results were LANA-H2A inh inactive, CTSL1 counter inactive, m5-HT2A agonist inactive and HDAC3 inh inactive.
For C=CCc1ccccc1OCC(O)CN1C(=O)c2ccccc2C1=O (configuration not stated) the results were LANA-H2A inh 13, CTSL1 counter inactive, m5-HT2A agonist inactive and HDAC3 inh inactive.
Screening CC1CC1C(=O)Nc1ccc(S(=O)(=O)N2CCCCC2)cc1 (configuration not stated) returned m5-HT2A agonist inactive.
Screening COC(=O)C1=C(C)NC(=S)NC1c1ccc(OCC(=O)N2CCCCC2)c(OC)c1 (configuration not stated) returned LANA-H2A inh inactive, CTSL1 counter inactive, m5-HT2A agonist inactive and HDAC3 inh inactive.
For CC1Cc2ccccc2N1C(=O)CSc1ncccn1 (configuration not stated) the results were LANA-H2A inh 30.1, CTSL1 counter inactive, m5-HT2A agonist inactive and HDAC3 inh inactive.
NC(=O)NC(=O)CSc1nc(-c2ccccc2)c(-c2ccccc2)n1CC1CCCO1 (configuration not stated) was read as LANA-H2A inh inactive, CTSL1 counter 20, m5-HT2A agonist inactive and HDAC3 inh inactive.
Screening Cc1nc(SCC(=O)NCc2ccc3c(c2)OCO3)c(C#N)c2c1CCCC2 returned LANA-H2A inh inactive, CTSL1 counter 20.8, m5-HT2A agonist inactive and HDAC3 inh inactive.
Screening CC(OC(=O)c1ccc(S(=O)(=O)NCc2ccco2)cc1)C(=O)Nc1ccccc1 (configuration not stated) returned LANA-H2A inh 14, m5-HT2A agonist inactive and HDAC3 inh inactive.
For CS(=O)(=O)N(CC(=O)Nc1ccccc1C(=O)NCc1ccccc1)c1ccc2c(c1)OCCO2 the results were LANA-H2A inh 85.9, CTSL1 counter inactive, m5-HT2A agonist inactive and HDAC3 inh inactive.
For CC(OC(=O)c1ccc(=O)n(Cc2ccccc2)n1)C(=O)Nc1cccc(Cl)c1 (configuration not stated) the results were LANA-H2A inh inactive, CTSL1 counter 16.8, m5-HT2A agonist inactive and HDAC3 inh inactive.
`CCOC(=O)c1ccc(N=Cc2nc(-c3ccccc3)oc2OC(C)=O)cc1` gave LANA-H2A inh inactive, CTSL1 counter 31, m5-HT2A agonist inactive and HDAC3 inh inactive.
COc1cc(C2c3c(c(C)c(C)oc3=O)Oc3c(C)c(C)oc(=O)c32)ccc1OS(=O)(=O)c1ccc(C)cc1 was read as LANA-H2A inh inactive, m5-HT2A agonist inactive and HDAC3 inh inactive.
O=C(C[C@H]1C[C@H](C(=O)N2CCOCC2)[C@@]2(CCC3CCCC3)c3[nH]c4cc(-c5ccco5)ccc4c3CCN2C1=O)NCCN1CCOCC1 was read as m5-HT2A agonist inactive.
`CC(=O)Cn1c(CN2CCN(C(=O)c3ccco3)CC2)nc2c1c(=O)n(C)c(=O)n2C` gave LANA-H2A inh inactive, CTSL1 counter inactive, m5-HT2A agonist inactive and HDAC3 inh inactive.
For COc1ccc(-c2cc(C(=O)NCCN3CCOCC3)no2)cc1OC the results were LANA-H2A inh inactive, CTSL1 counter inactive, m5-HT2A agonist inactive and HDAC3 inh inactive.
Cc1ccc[n+](CC(=O)Nc2cccc([N+](=O)[O-])c2)c1 was read as LANA-H2A inh inactive, CTSL1 counter inactive, m5-HT2A agonist inactive and HDAC3 inh inactive.
`CCN1CCN(CC(=O)Nc2ccc3c(c2)OCO3)C(=O)C1=O` gave LANA-H2A inh inactive, CTSL1 counter inactive, m5-HT2A agonist 23.2 and HDAC3 inh inactive.
Screening Cc1ccc(S(=O)(=O)Nc2c(C)n(C)n(-c3ccccc3)c2=O)cc1C(=O)NCc1ccco1 returned m5-HT2A agonist inactive.
`O=C(COC(=O)CNC(=O)C1CCCCC1)Nc1ccc(Cl)cc1F` gave LANA-H2A inh inactive, CTSL1 counter 33.5, m5-HT2A agonist inactive and HDAC3 inh inactive.
For CCOc1ccccc1OCCOc1ccc(F)cc1 the results were LANA-H2A inh 26, CTSL1 counter inactive, m5-HT2A agonist inactive and HDAC3 inh inactive.
`O=C(c1cc(Cl)cc(Cl)c1)N1CCC(=O)N([C@H](COCc2ccccc2)Cc2ccccc2)CC1` gave m5-HT2A agonist inactive.
Screening COc1cc2c(cc1NC(=O)COC(=O)[C@@H](NC(=O)c1ccccc1)C(C)C)oc1ccccc12 returned LANA-H2A inh 25, CTSL1 counter inactive, m5-HT2A agonist inactive and HDAC3 inh inactive.
`CCN(N=O)c1ccc(C=C2C=Cc3ccccc32)cc1` gave m5-HT2A agonist inactive.
Screening O=C(COC(=O)c1cc(S(=O)(=O)N2CCOCC2)ccc1F)NC1CCCCC1 returned m5-HT2A agonist inactive.
Cc1cccc(N2C(=O)c3cccc4c(N(C)CCO)ccc(c34)C2=O)c1 was read as LANA-H2A inh 20, CTSL1 counter inactive, m5-HT2A agonist inactive and HDAC3 inh inactive.
Screening Cc1ccc(SCCC(=O)OCC(=O)NCC2CCCCC2)cc1 returned LANA-H2A inh inactive, CTSL1 counter inactive, m5-HT2A agonist inactive and HDAC3 inh inactive.
Screening NC(=S)NC1CCS(=O)(=O)C1 (configuration not stated) returned LANA-H2A inh inactive, CTSL1 counter 24, m5-HT2A agonist inactive and HDAC3 inh inactive.
For Cc1ccc(NC(=O)COC(=O)c2ccc(=O)n(Cc3ccccc3)n2)cc1F the results were LANA-H2A inh inactive, CTSL1 counter inactive, m5-HT2A agonist inactive and HDAC3 inh inactive.
O=[N+]([O-])c1ccccc1S(=O)(=O)N1CCCC(C(F)(F)F)C1 (configuration not stated) was read as LANA-H2A inh inactive, CTSL1 counter inactive, m5-HT2A agonist inactive and HDAC3 inh inactive.
Cn1c(CNC(=O)CCNC(=O)c2cccc(Br)c2)cc(=O)n(C)c1=O was read as LANA-H2A inh inactive, CTSL1 counter 36, m5-HT2A agonist inactive and HDAC3 inh inactive.

Screening data deposited in PubChem by several laboratories.
